Results as given in PubChem BioAssay.

Experiment: resazurin metabolic signal in HepG2 cells – cell-based, resazurin fluorescence, 24 h, PK04 Diversity Set, profiling panel (AID 1172); note: test concentration not given here
Details: HepG2 viability, higher = more signal

Compound	z-score
COCC(=C=CC[C@H](O)c1ccc(OCCO)cc1)C[C@H](O)COCc1ccccc1	0.993
O=C1NC(=O)C2C1C=CC(C(O)c1cc(C(F)(F)F)cc(C(F)(F)F)c1)N2Nc1ccc(Cl)cc1Cl (centres undefined)	-1.71
COC(=O)[C@H](Cc1ccccc1)N1CC(/C=C/C2CC2)=C[C@@H]1[C@@H](O)Cc1ccccc1	1.09
NC(=O)NCC#Cc1ccc2c(c1)[C@]1(C(=O)N2)[C@H](C(=O)Nc2nc3ccccc3s2)[C@H]2C(=O)O[C@H](c3ccccc3)[C@H](c3ccccc3)N2[C@@H]1c1ccc(O)cc1	0.493
O=C1O[C@@H](c2ccccc2)[C@@H](c2ccccc2)N2[C@@H](c3ccc(O)cc3)[C@]3(C(=O)Nc4ccc(C#CC5=CCCCC5)cc43)[C@@H](C(=O)N3CCN(c4ncccn4)CC3)[C@H]12	1.48
CC(=O)NCCCC[C@@H]1NC(=O)[C@@H]2C[C@H](C(=O)O)[C@H](c3ccc(O)cc3)N2C1=O	-0.253
COc1cc(CO)cc(I)c1O[C@H]1C=C(C(=O)NCCO)C[C@@H](NCc2ccccc2F)[C@@H]1O	-0.0271
O=C1NCC(=O)N2[C@@H]1C[C@@H](C(=O)O)[C@H]2c1ccc(O)cc1	0.153
COC(=O)[C@@]1(Cc2ccc(F)cc2)[C@H]2c3cc(C(=O)N4CCCC4)n(CCF)c3C[C@H]2CN1C(=O)c1ccccc1	-0.282
C[C@]1(C(=O)O)c2ccccc2C(=O)N(Cc2ccccc2)[C@H]1c1ccc(CO)cc1	0.244
CCOC(=O)C[C@H]1[C@H](OC(=O)c2ccc(-c3ccccc3)cc2)[C@@H](NC(=O)C2CCCCC2)c2cc(OCCCO)ccc2N1C(=O)c1ccccc1	-0.755
O=C1O[C@@H](c2ccccc2)[C@@H](c2ccccc2)N2[C@@H](c3ccccc3OCCO)[C@]3(C(=O)Nc4ccccc43)[C@@H](C(=O)NC[C@H](O)c3ccccc3)[C@H]12	-1.03
C=CC1c2cc(O)c(OC)cc2CCN1Cc1sc2ccccc2c1Cl (centres undefined)	-0.62
CC(C)CN1C(=O)[C@@]2(c3ccc([N+](=O)[O-])cc3)CC(=O)N(CC34CC5CC(CC(C5)C3)C4)[C@@H]2c2ccc(CO)cc21	-1.64
COCCOC(=O)N1C(=O)[C@@]2(c3cc(C#Cc4ccc(OC)cc4)ccc31)[C@H](C(=O)N1CCN(c3ncccn3)CC1)[C@H]1C(=O)O[C@H](c3ccccc3)[C@H](c3ccccc3)N1[C@@H]2c1ccccc1OCCO	0.205
CCOC(=O)C[C@H]1[C@H](OC(=O)Cc2ccc3c(c2)OCO3)[C@@H](NC(=O)Cc2ccc(OC)cc2)c2cc(OCCCO)ccc2N1C(=O)c1ccccc1	-0.174
[N-]=[N+]=Nc1ccccc1C[C@]1(C(=O)NCc2ccccc2)N=C(c2ccc(OCCCO)cc2)O[C@H]1c1ccccc1	-0.328
COC(=O)Cn1c(C(=O)N2CCCC2)cc2c1C[C@H]1CN(C(=O)c3ccccc3)[C@@](Cc3ccc(F)cc3)(C(=O)OC)[C@@H]21	0.716
COc1ccc(NN2C(C(O)c3ccco3)C=CC3C(=O)N(C4CCCCC4)C(=O)C32)cc1 (centres undefined)	0.502
CCCCN1CC=CC23O[C@@H]4C=CCOC(=O)[C@@H]4[C@H]2C(=O)N(C(C)CO)[C@@H]3C1=O (some centres undefined)	-0.0023
COc1ccc(NC(=O)O[C@H]2[C@H](OC(=O)Nc3ccc4c(c3)OCO4)[C@@H](OC(=O)Nc3ccc4c(c3)OCO4)[C@@H](OC)O[C@@H]2CO)cc1	-0.315
C=CCN1C(=O)[C@]2(CC=C)N=C(c3ccc(OCCCO)cc3)O[C@@H]2c2ccccc21	-0.956
CC1CC/C=C\[C@H]2OC34C=CCN(C(C)C)C(=O)[C@H]3N(CCCCCO)C(=O)[C@@H]4C2C(=O)O1 (some centres undefined)	0.551
COC(=O)[C@@]1(Cc2ccccc2)[C@H]2c3cc(C(=O)N4CCCC4)n(Cc4ccsc4Br)c3C[C@H]2CN1C(=O)c1ccccc1	-1.08
NCCCCCNC(=O)[C@@H]1C[C@@H]2C(=O)N[C@@H](CCCCN)C(=O)N2[C@@H]1c1cccc(OCCO)c1	1.03
CCOC(=O)C1=CC[C@@H](c2ccc([N+](=O)[O-])cc2)N(S(=O)(=O)c2ccc(C)cc2)[C@H]1c1ccccc1	0.468
CC(C)c1ccc(NN2C(C(O)c3ccco3)C=CC3C(=O)N(c4ccccc4)C(=O)C32)cc1 (centres undefined)	-0.517
COC1(C)CN(Cc2ccccc2Br)[C@H](/C=C/c2ccccc2)[C@H](Cc2ccccc2)O1 (some centres undefined)	1.1
CC=CC(O)C1C=CC2C(=O)N(C)C(=O)C2N1N1CCCCC1 (centres undefined)	-0.245
